From PubChem BioAssay (NCI)
The panel holds about 79,000 compounds, 15% with a hit somewhere; the sample as a whole holds those more often. Values without a mark were called inactive. Cut-off read from the data, not from the text of the source: active = growth inhibition above about 70%; inactive = the rest.

Experiment: NCI Yeast Anticancer Drug Screen. Data for the bub3 strain (AID 167)
Conditions: S. cerevisiae bub3 mutant strain, at 50.0 µM, active compounds read high
Outline: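 Mutant yeast screening strain plus compound; vehicle-treated cultures serve as the 0% inhibition reference.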
Compound Cc1cnc(N)s1 has a growth inhibition of -11.2%. Compound Cc1cc(O)c(/C=N/C(=S)NCCc2ccccc2)c(=O)o1 has a growth inhibition of 6.55%. O=C(Nc1cccc([N+](=O)[O-])c1)OCC#CCOC(=O)Nc1cccc([N+](=O)[O-])c1 showed a growth inhibition of 9.95%. Compound COC(=O)/C(=N\NC(=S)NN)C(C(=O)C(=O)Nc1ccccc1C(N)=O)c1nc2ccccc2[nH]c1=O (stereo not given) has a growth inhibition of -4.5%. CC(=O)Oc1ccc(C(c2ccc(OC(C)=O)cc2)c2ccccn2)cc1 showed a growth inhibition of -40.9%. C[S+](C)N(c1ccccc1)C(C)(C)C showed a growth inhibition of -22.7%. In the case of N/C=N/OCc1ccccc1, the growth inhibition is reported as -3.75%. For CCCCCC(=O)Oc1ccccc1OC, the growth inhibition was -7.85%. Compound Cc1cc(C)n2nc3c4ccsc4ncc3c2n1 has a growth inhibition of 0.1%. Work on CC1=CC=CC(C)(C)C(=O)C1=O yielded a growth inhibition of -21.5%. Compound CC1(C)NNC(=S)NC1=O has a growth inhibition of -15.6%. Work on Oc1cccnc1CN1CCOCC1 yielded a growth inhibition of -6.15%. Cc1cc(C)c(C(=O)O)c(C)c1Br gave a growth inhibition of 9.1%. Compound CNc1ccn(C2OC(CO)C(O)C2O)c(=O)n1 (stereo not given) has a growth inhibition of 10.1%. Compound O=C(c1ccc(Cl)cc1)C(c1ccccc1)N1CCCCC1 (stereo not given) has a growth inhibition of -1.6%. For Nc1nnc2nc(CC(=O)c3ccc(F)cc3)c(CC(=O)c3ccc(F)cc3)nn12, the growth inhibition was 1.2%. For Oc1ccc2c(c1)c1ccccc1c1ncccc21, the growth inhibition was 9.35%. COC1(C)CNc2ccccc2C(=O)N1 (stereo not given) showed a growth inhibition of 23.1%. Compound CCN(CC)CCCNc1ccnc2ccc(Cl)cc12 has a growth inhibition of 13.9%. For O=C(NC(=O)c1ccccc1[N+](=O)[O-])Nc1ccc(Oc2ncc(Cl)cn2)c(C(F)(F)F)c1, the growth inhibition was 0.5%. In the case of CC(C#N)N(C)c1c([N+](=O)[O-])c(=O)n(C)c(=O)n1C (stereo not given), the growth inhibition is reported as -2.7%. Cc1nc(-c2ccccc2)nc2c1nc(Cc1ccc(Cl)cc1)n2Nc1ccccc1 showed a growth inhibition of -1.45%. With C[C@@]1(Cc2ccccc2)C(=O)N2[C@@H](CO)C(c3ccccc3)O[C@]2(C)c2ccccc21 (stereo not given in full) the growth inhibition was -8.8%. With CN(C)c1ccc(/C=C(\C#N)c2ccccc2Br)cc1 the growth inhibition was 29.6%. For NCC(=O)NC1CCCCC1, the growth inhibition was -3.65%. In the case of NNC(=Nc1ccccc1)SCc1ccccc1, the growth inhibition is reported as 20.2%. Work on C/C(=N/NC(N)=O)c1ccc(C)o1 yielded a growth inhibition of 1.55%. CNCC(OC)OC showed a growth inhibition of 0%. Compound Cc1c[nH]c(=O)n(CC(=O)C2(O)CCC3C4CCC5=CC(=O)CCC5(C)C4CCC32C)c1=O (stereo not given) has a growth inhibition of -0.55%. With Cc1cc2nc(C(C)(C)O)[nH]c2cc1C the growth inhibition was 1.6%. Work on COc1cc(/C=N\N=C(/C)c2ccc(C)cc2C)cc(OC)c1OC yielded a growth inhibition of 24.9%. N/N=C(\c1nc2ccc([N+](=O)[O-])cc2[nH]c1=O)C(O)c1ccc(Cl)c(Cl)c1 (stereo not given) gave a growth inhibition of 22.3%. With O=C(c1ccccc1)C(c1ccccc1)(c1ccccc1)c1ccccc1 the growth inhibition was -10.2%. Compound CN(C)C(=S)N(C)C has a growth inhibition of -23.2%. Work on C=CCCCC1CCCNC1=O (stereo not given) yielded a growth inhibition of 4.05%. For CC(Cl)C(O)C#N (stereo not given), the growth inhibition was 1.6%. O=c1cc(-c2ccc(O)cc2)oc2cc(O)cc(O)c12 gave a growth inhibition of -20.9%. Compound CC1(C)O[C@H]2Cn3c(c(C#N)c4ccccc43)[C@H]2O1 has a growth inhibition of 42.1%. For CSc1cnc2ccccc2c1Sc1c[nH]c2ccccc2c1=O, the growth inhibition was -8.05%. Work on N#Cc1c(Br)n(C2OC(CO)C(O)C2O)c2ncncc12 (stereo not given) yielded a growth inhibition of 4.7%.
